Laboratory results as given in PubChem BioAssay (NCI).
Compounds without any hit were thinned out: in the full panel of roughly 79,000, 15% have a hit. No stated cut-off is given here; in the data, active means growth inhibition above about 70%; inactive means the rest.

Columns and labels:
[1] = NCI Yeast Anticancer Drug Screen. Data for the rad50 strain (AID 155);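 further: 0% = growth of vehicle-only cultures of the same strain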; settings: S. cerevisiae rad50 strain growth inhibition, active compounds read high; at 50.0 µM unless noted
Procedure, shortened: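 Yeast carrying a defined DNA repair defect were exposed to test compounds, and growth was compared with vehicle-treated controls to give percent inhibition.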

[2] = NCI Yeast Anticancer Drug Screen. Data for the mec2-1 strain (AID 157); settings: S. cerevisiae mec2-1 strain, active compounds read high; at 50.0 µM unless noted
Procedure, shortened: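 mec2-1 yeast strain, carrying an alteration in DNA damage repair or cell cycle control, was exposed to compounds; growth inhibition was measured relative to vehicle-treated controls.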

[3] = NCI Yeast Anticancer Drug Screen. Data for the sgs1 mgt1 strain (AID 161);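 further: 0% = growth of cultures given vehicle only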; settings: S. cerevisiae sgs1 mgt1 strain, active compounds read high; at 50.0 µM unless noted
Procedure, shortened: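 Growth of a repair-deficient yeast mutant was monitored after compound treatment and expressed as inhibition relative to vehicle-treated cultures.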

[4] = NCI Yeast Anticancer Drug Screen. Data for the cln2 rad14 strain (AID 165);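 further: 0% = growth equal to vehicle treated cultures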; settings: S. cerevisiae cln2 rad14 strain, active compounds read high; at 50.0 µM unless noted
Procedure, shortened: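 Yeast carrying cln2 and rad14 alterations (cell cycle control and DNA damage repair) were exposed to compounds. Growth inhibition was measured against vehicle-treated controls.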

[5] = NCI Yeast Anticancer Drug Screen. Data for the bub3 strain (AID 167); settings: S. cerevisiae bub3 mutant strain, active compounds read high; at 50.0 µM unless noted
Procedure, shortened: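 Compounds were applied to a genetically altered yeast strain carrying a cell-cycle control defect. Growth inhibition was scored against vehicle-treated controls.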

[6] = NCI Yeast Anticancer Drug Screen. Data for the mlh1 rad18 strain (AID 175); settings: S. cerevisiae mlh1 rad18 strain growth inhibition, active compounds read high; at 50.0 µM unless noted
Procedure, shortened: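 Growth inhibition of the yeast strain was measured after compound exposure and expressed relative to vehicle-treated controls. The strain carries defined defects in DNA damage repair.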

Measured: growth inhibition

CCOCNC(=O)NCC(F)(F)C(F)(F)C(F)(F)C(F)(F)C(F)(F)C(F)(F)C(F)(F)F
inactive: [1] -1.55% | [2] -21.5% | [3] -4.6% | [4] -5.5% | [5] -1.65% | [6] 12.9%

CO/N=C(/NC(=O)OC)c1ccccc1
inactive: [1] 10.8% | [2] 18.4% | [3] -5% | [4] -20.2% | [5] 14.4% | [6] -15.3%

CCOc1ccccc1N=Nc1c(-c2ccccc2)nn(C(=O)CC(=O)Nc2cccc(Cl)c2)c1-c1ccccc1
inactive: [1] 12.6% | [2] -13.9% | [3] 40.9% | [4] 9.2% | [5] 26.2% | [6] 22.2%

CC(=O)N1C(=O)CC23c4cccc([N+](=O)[O-])c4C(=O)N2CCCN13 (centres undefined)
inactive: [1] 8.8% | [2] 0.35% | [3] 0.9% | [4] 10.6% | [5] -21.8% | [6] 17.4%

CC(C)N1CCN(c2ccncc2S(=O)(=O)N2CCCC2)CC1
inactive: [1] 2.7% | [2] 4.8% | [3] -4.65% | [4] -33.9% | [5] 1.35% | [6] 8.4%

O=C(Cc1ccccc1)NC/C=N/O
inactive: [1] 26.5% | [2] -20% | [3] 10.2% | [4] -2% | [5] -43.1% | [6] -4.75%

NNc1nc(NCc2ccco2)c2[nH]cnc2n1
inactive: [1] -10% | [2] -7.95% | [3] 1.5% | [4] 2.45% | [5] 2.5% | [6] 12.8%

Cc1ccc(-c2c3ccccc3cc3ccccc23)c(C)c1
inactive: [1] 24.9% | [2] -11.1% | [3] -1.5% | [4] -2.8% | [5] 5.25% | [6] 11.8%

O=C(NNC(=O)c1ccc(Cl)c(Cl)c1)c1ccccc1
inactive: [1] -13.8% | [2] 3.1% | [3] -6.05% | [4] -7.95% | [5] 2.75% | [6] -15.9%

OCC12OCC(C=CC1O)O2 (centres undefined)
inactive: [1] -13.2% | [2] 17.1% | [3] -4.65% | [4] 1.2% | [5] -0.15% | [6] -8.5%

CC(=O)c1ccccc1NC=O
inactive: [1] -7.55% | [2] -10.2% | [3] -12.1% | [4] -40.9% | [5] -15.3% | [6] 4.15%

Cc1cc(N)c(N)cc1C
inactive: [1] 45.1% | [2] 4.15% | [3] 52.2% | [4] 20.1% | [5] 35.9% | [6] 38.5%

CSC(=NC(=O)c1ccccc1)SCCSC(=NC(=O)c1ccccc1)SC
inactive: [1] 6.45% | [2] -7.35% | [3] 2.8% | [4] 33.6% | [5] -3.65% | [6] 6.35%

C[n+]1cn(-c2nc3ccccc3nc2[N-]S(=O)(=O)c2ccccc2)c2ccccc21
inactive: [1] -0.2% | [2] -5.7% | [3] -13.2% | [4] -18.4% | [5] -20.1% | [6] -38.5%

CC(C)(C)NCCS
inactive: [1] -17.1% | [2] -34.9% | [3] -32.4% | [4] 2.95% | [5] -19.9% | [6] -12.8%

O=C1CCCCC(=O)NCCCCCCN1
inactive: [1] -7.95% | [2] -2.65% | [3] -18.4% | [4] -21.4% | [5] -12.4% | [6] 1.85%

COc1ccc2occ(CCC(=O)O)c2c1
inactive: [1] 6.4% | [2] -0.75% | [3] -2.25% | [4] -25.9% | [5] -1.1% | [6] 6.9%

COc1ccccc1/C=C1\C(=O)N(C(=O)c2ccc(NC(C)=O)cc2)N=C1C
inactive: [1] 1.6% | [2] -27.1% | [3] -34.8% | [4] -3.2% | [5] -23.9% | [6] -26.1%

CC(C)(C)NC(=O)CCCl
inactive: [1] 16.4% | [2] 14.4% | [3] 16.5% | [4] 5.6% | [5] 1.8% | [6] 41.8%
